Source: PMC5540273 (PLoS ONE, 2017)

Key:
[1] = tested on: ABL1-phosphorylated
[2] = tested on: ACVR1
[3] = tested on: ACVR2A
[4] = tested on: T1, ADCK3
T1 construct: gene CABC1

[5] = tested on: ADCK4
[6] = tested on: AKT1
[7] = tested on: AKT2
[8] = tested on: AKT3
[9] = tested on: T2, AMPK-alpha1
T2 construct: gene PRKAA1

[10] = tested on: T3, ARK5
T3 construct: gene NUAK1

[11] = tested on: T4, ASK1
T4 construct: gene MAP3K5

[12] = tested on: T5, ASK2
T5 construct: gene MAP3K6

[13] = tested on: AXL
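Also: kd values determined as follow-up on hits from a single-replicate KINOMEscan panel screen.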

## O=C1NC(=O)C(N2CCc3ccccc32)=C1c1ccccc1Cl [SB-373598]
[1]
  Kd: > 10 µM

## COc1ccccc1-c1ccc2c(NC(=O)C3CC3)n[nH]c2n1 [SB-711239]
[1]
  Kd: > 10 µM

## Cn1ccc2ncnc(Oc3cccc(C(=O)Nc4ccccc4)c3)c21
[2]
  Kd: > 10 µM

## COc1ccc(C2=C(Nc3cccc(C(=O)O)c3)C(=O)NC2=O)cc1 [SB-390765]
[2]
  Kd: > 10 µM

## COc1cccc(NC(=O)NC2CCN(c3ccnc(Nc4ccc(F)cc4)n3)C2)c1 (stereo not shown) [GSK1379721]
[3]
  Kd: > 10 µM

## CC1=C(C(=O)Nc2cc3cn[nH]c3cc2F)C(c2ccc(C(F)(F)F)cc2)CC(=O)N1 (stereo not shown) [GSK429286]
[3]
  Kd: > 10 µM

## NC(=O)c1nnc2ccccc2c1N
[4]
  Kd: > 10 µM

## Cc1c(O)cccc1Nc1ccnc2ccc(C(F)(F)F)cc12.Cl [GW466413]
[5]
  Kd: 0.51 µM

## Cc1cc(N2Cc3ccccc3C2)nc(Nc2ccc(S(=O)(=O)N3CCOCC3)cc2)n1.Cl [GSK1669917]
[6]
  Kd: > 10 µM

## CS(=O)(=O)c1ccc(-c2nc3n(c2-c2ccncc2)CCC3)cc1 [SKF-105942]
[7]
  Kd: > 10 µM

## CCCc1ccc(S(=O)(=O)NC2CCN(c3ccnc(Nc4ccc(F)cc4)n3)C2)cc1 (stereo not shown) [GSK1379715]
[7]
  Kd: > 10 µM

## Cc1c(Cn2ccn3c(=O)cc(N4CCOCC4)nc23)cccc1C(F)(F)F [GSK2289044]
[8]
  Kd: > 10 µM

## Nc1nc(-c2nccs2)c(-c2ccnc3ccccc23)s1 [GW693542]
[8]
  Kd: > 10 µM

## Cc1nnc(-c2ccc3occ(-c4ccc(S(C)=O)cc4)c3c2)[nH]1 (stereo not shown)
[9]
  Kd: > 10 µM

## Cc1ccc(-c2cc(-c3c[nH]nc3-c3ccccn3)ccn2)cc1 [GW684088]
[10]
  Kd: > 10 µM

## CC(C)(C)c1ccc(C(=O)Nc2cn3cc(-c4cccnc4)ccc3n2)cc1
[11]
  Kd: 0.064 µM

## CC(C)(C)c1ccc(C(=O)Nc2cn3cc(Cl)ccc3n2)cc1
[11]
  Kd: 1.5 µM

## CSc1nn2c(=O)cc(N3CCOCC3)nc2n1Cc1cccc(C(F)(F)F)c1C [GSK2363608]
[12]
  Kd: > 10 µM

## O=c1cc(N2CCOCC2)nc2n(Cc3cccc(Cl)c3Cl)ccn12 [GSK2286295]
[13]
  Kd: > 10 µM
